Reference: ChEMBL document CHEMBL4513134, “CO-ADD screening of University of Queensland (Australia) compounds” (2021)
Results with a measured potency or affinity are listed apart.

Experiments:
Staphylococcus aureus = details: Concentration 32 ug.mL-1; ASSAY_TEST Inhibition of Bacterial Growth; detection method Absorption (OD600); MEDIA CAMHB; plate type 384well; NBS; CORNING #3640; time 18 hr
Escherichia coli = details: Concentration 32 ug.mL-1; ASSAY_TEST Inhibition of Bacterial Growth; detection method Absorption (OD600); MEDIA CAMHB; plate type 384well; NBS; CORNING #3640; time 18 hr

SMILES	Inhibition (Staphylococcus aureus) [%]	Inhibition (Escherichia coli) [%]
Cn1c([N+](=O)[O-])cnc1C(=O)NC1CC1	-13.42	-3.03
CN(C)C(=O)c1ncc([N+](=O)[O-])n1C	42.28	6.99
Cn1c([N+](=O)[O-])cnc1C(=O)NCc1cccc(OC(F)(F)F)c1	39.06	5.07
Cn1c([N+](=O)[O-])cnc1C(=O)N1CCCC1	47.23	5.01
Cn1c([N+](=O)[O-])cnc1C(=O)NCc1ccc(OC(F)(F)F)cc1	35.57	3.65
Cn1c([N+](=O)[O-])cnc1C(=O)N1CCOCC1	46.51	8.52
Cn1c([N+](=O)[O-])cnc1C(=O)NCc1ccc(F)cc1	28.26	3.69
Cn1c([N+](=O)[O-])cnc1C(=O)NCc1ccccn1.O=C(O)C(F)(F)F	45.26	-0.31
CC(NC(=O)c1ncc([N+](=O)[O-])n1C)c1ccc(F)cc1 (stereo not given)	34.68	2.11
Cc1ccc(CCNC(=O)c2ncc([N+](=O)[O-])n2C)cc1	48.13	11.97
